This note sets out measurements from PubChem BioAssay (EPA / NIEHS).

Molecules are shown by their SMILES. Active and inactive are the calls of the source. How the source made its calls: active means hit-call score of the fitted dose curve at least 0.9, where 1 is the maximum; inactive means score below 0.9.

Read-out in this experiment: Tumor necrosis factor receptor superfamily member 6 (Homo sapiens) (UniProt P25445)
The experiment is described as follows: LTEA_HepaRG_FAS: Life Technologies and Expression Analysis (LTEA) Assay for Fas cell surface death receptor (FAS) using HepaRG (AID 2283447). The settings on record: mRNA level, 48 h; actives raise or lower the signal. Put shortly:
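Differentiated human HepaRG cells, pre-cultured 48 h, were exposed in duplicate for 48 h to 8-point half-log concentrations (top 100 uM, 0.5% DMSO) in serum-free induction medium; FAS mRNA measured by qRT-PCR, normalized to ACTB/GAPDH/POLR2A, bidirectional fit versus DMSO.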
By AC50 is commonly meant the concentration giving half of the maximal activity seen. `CO/N=C(/C1=NOCCO1)c1ccccc1Oc1ncnc(Oc2ccccc2Cl)c1F`: the AC50 was 50 µM (active).
Take `CCCCOCN(C(=O)CCl)c1c(CC)cccc1CC`: the call was inactive.
As to `CS(=O)(=O)c1ccc(C(=O)C2C(=O)CCCC2=O)c([N+](=O)[O-])c1`, the outcome was inactive.
In the case of `O=c1n(Cl)c(=O)n(Cl)c(=O)n1Cl`, the compound was called inactive.
Consider `CCOP(=O)(OCC)Oc1nc(Cl)c(Cl)cc1Cl`, for which the result was inactive.
Same read-out and setting: for `Cc1cnc(C2=NC(C)(C(C)C)C(=O)N2)c(C(=O)O)c1` (stereo not given) the value was “inactive”; for `O=C(O)c1c(Cl)ccc2cc(Cl)cnc12`, “inactive”.
Same read-out and setting: the value for `Cc1cc(C)nc(Nc2ccccc2)n1` was “inactive”.
Turning to `Nc1c(Cl)c(Cl)nc(C(=O)O)c1Cl`, the compound was classed as inactive.
`OC(c1ccc(Cl)cc1)(c1ccc(Cl)cc1)C(Cl)(Cl)Cl`: the half-maximal activity concentration (AC50) is 50 µM (active).
The same measure, in the same setting: for `CCCCC(O)(Cn1cncn1)c1ccc(Cl)cc1Cl` (stereo not given) the value was 87.4 µM (active).
Regarding `Nc1c(Cl)c(F)nc(OCC(=O)O)c1Cl`, the compound was called inactive.
On to `CC1(C)C(C(=O)OC(C#N)c2cccc(Oc3ccccc3)c2)C1(C)C` (stereo not given), for which the outcome was inactive.
Take `CCOc1cc(C(C)(C)C)ccc1C1COC(c2c(F)cccc2F)=N1` (stereo not given): the call was inactive.
Regarding `N#Cc1c[nH]cc1-c1cccc2c1OC(F)(F)O2`, the compound was classed as inactive.
With `COP(=O)(OC)O/C(C)=C/C(=O)N(C)C`, the compound was called inactive.
With `CCOc1nc(F)cc2nc(S(=O)(=O)Nc3c(Cl)cccc3Cl)nn12`, the compound was classed as inactive.
With `CNC(=O)N(C)c1nnc(C(C)(C)C)s1`, the compound was classed as inactive.
For the compound `CC(C)N1C(=O)c2ccccc2NS1(=O)=O`, the compound was classed as inactive.
As for `Cc1ccc(N=CN(C)C=Nc2ccc(C)cc2C)c(C)c1`, the result was inactive.
On the same count and under the same terms, the value for `CS(=O)(=O)c1cc(C(F)(F)F)ccc1C(=O)c1cnoc1C1CC1` was “inactive”.
The same measure, in the same setting: for `C=C(C)CN(CC)c1c([N+](=O)[O-])cc(C(F)(F)F)cc1[N+](=O)[O-]` the value was “inactive”; for `COc1ccc(-c2ccccc2)cc1NNC(=O)OC(C)C`, “inactive”; for `CN=C=S`, “inactive”.
As for `O=P(O)(O)CCCl`, the call was inactive.
The same measure, in the same setting: for `C=CCOC(=O)C(C)(C)OC(=O)c1cc(-n2c(=O)cc(C(F)(F)F)n(C)c2=O)ccc1Cl` the value was “inactive”; for `CC(C)C1(C)N=C(c2ncccc2C(=O)O)NC1=O` (stereo not given), “inactive”; for `CC(C)=CC1C(C(=O)OCc2coc(Cc3ccccc3)c2)C1(C)C` (stereo not given), “inactive”.
As for `COCC(C)N(C(=O)CCl)c1c(C)csc1C` (stereo not given), the result was inactive.
For `Cn1c(-c2ccccc2)cc(-c2ccccc2)[n+]1C`, the result was inactive.
On to `CSC(=O)c1c(C(F)F)nc(C(F)(F)F)c(C(=O)SC)c1CC(C)C`, for which the outcome was inactive.
As to `Clc1cccc(C(Cl)(Cl)Cl)n1`, the call was inactive.
Consider `COc1cc(OC)nc(NC(=O)NS(=O)(=O)c2ncccc2OCC(F)(F)F)n1`, for which the outcome was inactive.
Take `COC(=O)NS(=O)(=O)c1ccc(N)cc1`: the result was inactive.
For `COC(=O)c1c(C(F)F)nc(C(F)(F)F)c(C2=NCCS2)c1CC(C)C`, the call was inactive.
